Results reported in PubChem BioAssay AID1851 (National Center for Advancing Translational Sciences (NCATS), 2009).
The whole screen tested about 16,000 compounds, of which about 5,100 (32%) were called active. About 25% were inconclusive and are not listed. The call rests on the fitted dose curve; in most records, active means well fitted curve in the direction sought with a large enough effect; inconclusive means small, poorly fitted or top-dose-only effect, or effect the other way; inactive means no such curve, though single readings can be large or run the other way. This is one part of the list.

These compounds were tested against Cytochrome P450 3A4 (Homo sapiens) (UniProt P08684) (assay: Cytochrome panel assay with activity outcomes). Conditions: recombinant CYP, pro-luciferin dealkylation, luminescence, p450-cyp3a4; series mostly up to 57.1 µM; activity, negative = inhibition: at the top concentration.
On the % scale 0 is the no-effect control and ±100 the full control effect.

Chain of Cytochrome P450 3A4 (Homo sapiens) (P08684 whole entry, looked up): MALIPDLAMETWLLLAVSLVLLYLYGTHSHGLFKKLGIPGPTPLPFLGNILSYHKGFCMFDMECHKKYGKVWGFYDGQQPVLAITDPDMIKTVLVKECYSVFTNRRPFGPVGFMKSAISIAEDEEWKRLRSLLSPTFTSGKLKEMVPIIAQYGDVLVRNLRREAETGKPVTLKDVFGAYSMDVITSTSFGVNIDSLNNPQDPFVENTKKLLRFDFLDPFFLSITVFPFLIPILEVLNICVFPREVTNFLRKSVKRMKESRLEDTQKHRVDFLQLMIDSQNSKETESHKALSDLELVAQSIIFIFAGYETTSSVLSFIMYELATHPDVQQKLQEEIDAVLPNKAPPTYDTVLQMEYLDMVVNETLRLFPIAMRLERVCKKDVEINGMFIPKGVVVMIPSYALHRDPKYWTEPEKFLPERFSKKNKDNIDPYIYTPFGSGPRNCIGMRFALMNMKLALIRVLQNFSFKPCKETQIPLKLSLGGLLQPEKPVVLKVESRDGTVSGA

activity, negative = inhibition, inactive:
O=C(O)C/C(=C\c1ccco1)C(=O)O -18.3% [at 11.4 µM]
C/C(CC(=O)NCc1ccco1)=N\NC(=O)Cc1cccc2ccccc12 -8.55% [at 2.29 µM]
O=C1C=C[C@@H](O)[C@H]2[C@@H]3C(=O)N(c4cccc(Oc5ccccc5)c4)C(=O)[C@@H]3CC[C@H]12 -11.6% [at 11.4 µM]
Cc1cc(CC(=O)O)n(C)c1C(=O)c1ccc(Cl)cc1 -11.7% [at 25.6 µM]
CC(C)NC(=O)c1ccc(-c2cccc(C(F)(F)F)c2)o1 2.51%
O=C1/C(=C\c2ccc(Br)o2)SC(=Nc2ccccc2)N1c1ccccc1 -27.8%
Nc1ncnc2c([C@@H]3O[C@@H](CO)[C@H](O)[C@@H]3O)nsc12 -0.156% [at 11.4 µM]
CO/N=C(\C)CCN1CCCc2nc(C)c(C)cc21 -26.4% [at 11.4 µM]
O=c1ccc(Oc2nc(N3CCOCC3)nc(N3CCOCC3)n2)n[nH]1 -6.83%
CC(C)NC(=O)C1CC(=O)N(c2ccc(F)c(Cl)c2)C1 (stereo not given) 5.88% [at 2.29 µM]
c1ccc2cc(-c3cc(-c4cc(-c5ccc6ccccc6c5)on4)no3)ccc2c1 -8% [at 11.4 µM]

AC50, inactive:
CC(C)CN1CCC2(CC1)CCN(C(=O)c1cccc(F)c1)CC2

AC50, active:
O=C(Nc1cccc2ccccc12)c1ccccc1 3.16 µM
COc1ccccc1CNc1ncnc2ccc(-c3cccnc3)cc12 2 µM
COc1ccccc1CNc1ncncc1-c1ccc2c(c1)OCO2 0.2 µM
Cc1nn(C)c(Cl)c1S(=O)(=O)N[C@@H](c1ccccc1)[C@]1(C)C[C@H]1[C@@H](C)C(=O)Nc1ccc2ccccc2c1 1.26 µM
COc1ccccc1CNc1ccnc(-c2ccccc2OC)n1 15.8 µM
CCCNC(=O)CC(NS(=O)(=O)c1ccc(Cl)cc1)c1ccco1 (stereo not given) 22.4 µM
CCNCc1cc(OCC)c(OCC(=O)NCCc2ccccc2)cc1Cl 0.447 µM
O=C(/C(=C/c1ccc(Cl)cc1)c1nc2ccccc2[nH]1)c1ccccc1 3.55 µM
CCNc1ncc2nc(CCc3ccccc3)c(=O)n(CCC#N)c2n1 15.8 µM
COc1ccc(CN(CCC#N)C(=S)NC(=O)c2ccccc2)cc1 14.1 µM
Cc1ccc(C(=O)NC(=S)Nc2ccc3c(c2)OCCO3)c(C)c1 28.2 µM
CCCCC(=O)N/N=C(\C)CC(=O)Nc1cc(Cl)ccc1OC 4.47 µM
CCOc1c2ccc(C(=O)NCc3cc(C(F)(F)F)cc(C(F)(F)F)c3)cc2nn1C 12.6 µM
